This is a sample that favours compounds with a hit; in the whole collection about 6.5% have one here.
HT1080 IDH1KD tx: qHTS for induction of synthetic lethality in tumor cells producing 2HG: qHTS for the HT-1080-IDH1KD cell line; Potency, µM (highest dose often 46.1 µM), for the others: top-dose activity, negative = toxicity, hits mostly cytotoxic; HT-1080 IDH1 knockdown viability, ATP luminescence, 48 h; actives 2% (n = 360,000); AID 686971, 2013;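 further: potency means the concentration at half of the fitted maximal effect; 0% = DMSO wells and -100% = cell-free medium wells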
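After a 2 h attachment period, IDH1KD HT-1080 cells took pin-transferred compound for 48 h at 37 °C; ATP-based luminescence after 10 min room-temperature reagent incubation reported viability.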
HepG2 tox: qHTS for Inhibitors of TGF-b: Cytotox Counterscreen. HepG2 CAGA-GFP viability, ATP luminescence, 18 h. Potency, µM (highest dose often 46.1 µM), for the others: at the top dose activity change, negative = cytotoxicity, most hits filed as cytotoxic. actives 0.76% (n = 410,000). AID 588856, 2011; further: potency means the concentration at half of the fitted maximal effect
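HepG2 CAGA-GFP cells (1000/well, DMEM with 1% FBS) received compound, then TGF-beta at 500 pg/mL final, and were incubated 18 hours at 37 degrees C. Viability was read by CellTiter-Glo luminescence. Media-only wells were set as complete cell-killing and DMSO as no toxicity.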
Giardia killer: Small Molecules that selectively kill Giardia lamblia: qHTS; Giardia lamblia trophozoite viability; activity change, % at 7.66 µM, hits read low; actives 0.15% (n = 340,000); in the data active means activity change below about -80%; inconclusive means between about -30% and that limit;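 further: parasites exposed to compound for two days anaerobically before the ATP read; on the % scale 0 is the no-effect control and ±100 the full control effect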
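Luminescent ATP signal served as the viability read-out, measured 15-30 min after adding ATP detection reagent to trophozoites that had been incubated with compounds for 48 hrs at 37 deg C anaerobically at 100 cells/well.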
IL1B secr inh: qHTS for Inhibitors of Inflammasome Signaling: IL-1-beta AlphaLISA Primary Screen | actives 4.7% (n = 360,000) | THP-1 LPS/ATP IL-1B secretion, AlphaLISA, 16 h; stronger effect = lower value | activity change, % at 57.5 µM; in the data active means activity change below about -50%; inconclusive means mostly about -30% to -49%; further: on the % scale 0 is the no-effect control and ±100 the full control effect
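THP-1 cells pretreated 1 hr with compounds (up to 57.5 uM final), then stimulated with LPS (250 ng/mL final) plus ATP (1.25 mM final); secreted IL-1B measured by AlphaLISA after 16 hr, decreased signal indicating inhibition.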
TGFb inhibitor: qHTS for Inhibitors of TGF-b; Potency, µM (titrated, usually from 46.1 µM), for inactives: at the highest dose activity, negative = inhibition, most hits filed as inhibitors; actives 1.2% (n = 410,000); AID 588855, 2011; HepG2 CAGA-GFP TGF-b/SMAD3 reporter, GFP fluorescence, 18 h; TGF-beta stimulated, 500 pg/mL final; further: potency means the concentration at half of the fitted maximal effect; on the % scale 0 is the no-effect control and ±100 the full control effect; nearly all actives have a fitted effect of over 65% in size
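Using HEPG2 CAGA-GFP reporter cells at 1000 cells/well, we pinned test compounds, stimulated with recombinant TGF-beta (500 pg/mL final) and measured total well GFP after 18 h.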
HT1080NT lethal: qHTS for induction of synthetic lethality in tumor cells producing 2HG: qHTS for the HT-1080-NT fibrosarcoma cell line; HT-1080-NT fibrosarcoma viability, CellTiter-Glo ATP luminescence, 48 h; Potency, µM (series often up to 46.1 µM), inactives show at the highest dose activity, negative = less viability, hits mostly cytotoxic; actives 1.6% (n = 360,000); AID 686970, 2013;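 further: NT is the 2HG producing partner of a matched IDH1 knockdown line; potency means the concentration at half of the fitted maximal effect; 0% = DMSO-treated cells and -100% = media-only wells without cells; nearly all actives have a fitted effect of over 55% in size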
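Read-out is CellTiter-Glo luminescence after 10 minutes at room temperature, following 48 hours' compound treatment of HT-1080-NT cells (750 cells/well, RPMI, 5% FBS, 37 degrees C).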
Starred values were filed as active, the others as inactive; ? = inconclusive; nt = no result given; [ ] = another dose, or the depositor's remark. Unless noted, the call rests on the fitted dose curve; in most records, active means well fitted curve in the direction sought with a large enough effect; inconclusive means small, poorly fitted or top-dose-only effect, or another doubt; inactive means no such curve, though single readings can be large; an effect the other way counts as inactive or inconclusive.

SMILES | HT1080 IDH1KD tx | HepG2 tox | Giardia killer | IL1B secr inh | TGFb inhibitor | HT1080NT lethal
CCOc1ccc(CCNC(=O)CS(=O)(=O)Cc2nc(-c3ccccc3F)oc2C)cc1 | -15.9% | -6.9% | 19.9 | -60.7* | ? | -21.8%
Cc1nn(C)c(C)c1/C=C/C(=O)c1ccc(Cl)cc1Cl | -22.8% | -19.4% | -13.5 | -67.7* | ? | -17.3%
Cc1cc(C)n(-c2nncn2/N=C/c2ccccc2F)n1 | 5.2% | 2.6% | 0.3 | 9.7 | -2.8% | 7.4%
C[C@H](NC(=O)c1ccccc1)C(=O)OCC(=O)Nc1ccc2c(c1)OCO2 | 6.5% | -3.3% | -0.5 | 3.5 | 17.0% | 7.1%
C[C@@H]1CCCCCCCCC(=O)OCCN[C@H](C)CCCCCCCCC(=O)OCCN[C@H](C)CCCCCCCCC(=O)OCCN1 | -23.9% | -63.8% | -27.4 | -58.6* | 15.8µM* | -26.2%
C/C(=N\Nc1cc(-c2ccccc2)nc(-c2ccc(Br)cc2)n1)c1cccc(N)c1 | 17.8µM* | -33.1% | 1.8 | -5.6 | ? | 11.2µM*
CC1CCN(c2nc(-c3ccccc3)c(C#N)c(=O)[nH]2)CC1 | 3.5% | -9.8% | -3.8 | 20.3 | 10.1% | -2.5%
CN1CCN(Cc2cccc(Oc3ccccc3)c2)CC1 | -0.3%[9.24 µM] | -2.5% | 0.9 | -53.1* | -8.0% | 11.9%
Brc1csc(CN2CCc3nc(Nc4ccccc4)ncc3C2)c1 | nt | -41.9% | nt | nt | 12.6µM* | nt
CCCCC(NC(=O)Cc1c(C)c2cc3c(-c4ccccc4)coc3c(C)c2oc1=O)C(=O)O (stereo unspecified) | -18.5% | 8.0% | -8.0 | 26.9 | 3.8% | ?
CC1(C)c2ccccc2N2CC(=O)N[C@@]21/C=C/C=C/c1ccccc1 | ? | 21.0% | 11.4 | -27.9 | ? | 10.3µM*
CCCCNCCOCCOc1ccc(F)cc1 | 14.2% | -21.0% | 0.1 | 1.3 | 3.8% | 3.8%
O=C(NCc1ccc(F)c(F)c1)c1ccc(-c2ccc(F)c(F)c2)c2ccoc12 | -11.8% | -16.8% | nt | ? | -32.0% | -24.2%
Cc1cc(-c2nnc3n2N=C(c2ccc(-c4ccccc4)cc2)CS3)n[nH]1 | ? | -13.8% | 13.8 | -62.4* | ? | 23.1µM*
CCOc1ccc(C2=Nn3c(nnc3-c3ccc(OC)cc3)SC2)cc1 | 6.51µM* | -42.0% | 18.3 | 19.7 | ? | ?
CCN(CC)CCNC(=O)COc1ccc(OC)cc1 | 4.0% | -1.0% | -21.7 | 9.4 | 1.6% | 7.4%
O=C(Cc1ccc(Br)cc1)Nc1ncc([N+](=O)[O-])s1 | ? | -56.2% | -92.9* | -53.8* | ? | ?
Cc1ccc(S(=O)(=O)N2C[C@H]3C(=O)C[C@@H](c4ccccc4)N(S(C)(=O)=O)[C@H]3C[C@H]2c2ccccc2)cc1 | ? | -11.6% | nt | -91.6* | ? | -28.0%
CCCSc1nn2c(=O)c3ccccc3nc2s1 | -11.0% | -7.5% | 1.5 | 14.7 | 0.0% | -1.7%
C=C(C)COc1ccc2c(c1)CCC1C2CCC2(C)C(=O)C(=NO)CC12 (stereo unspecified) | ? | -1.2% | 9.1 | -99.3* | 5.9% | 0.1%
CCOc1ccc(N(CC(=O)NC2CCCC2)C(=O)CSc2nnc(COc3ccccc3)o2)cc1 | -5.6%[9.24 µM] | -20.7% | 13.0 | -55.1* | -1.6% | -17.3%
CCOC(=O)CSC1=NC(=O)/C(=C/c2ccc(Br)cc2)S1 | ? | -20.4% | -9.6 | -63.6* | 6.3% | ?
O=C(c1ccc(Cl)c([N+](=O)[O-])c1)N1CCN(c2ccccn2)CC1 | 5.3% | 3.3% | ? | 0.0 | 10.8% | 4.5%

Assay outcomes as filed in PubChem BioAssay.
